Compounds with a hit are over-represented: about 2.4% of the library has one in this group of screens.
Apoferritin bind: qHTS Assay for Identification of Novel General Anesthetics; Ferritin light chain (Equus caballus), P02791; apoferritin/1-aminoanthracene competitive binding, fluorescence; Potency, µM (top dose mostly 77.5 µM), for the others: top-dose activity change, negative = displacement, most hits filed as inhibitors; hit rate 0.074% among 350,000; further: on the % scale 0 is the no-effect control and ±100 the full control effect; nearly all actives have a fitted effect of over 20% in size
Target sequence (P02791 2-175 limits assumed): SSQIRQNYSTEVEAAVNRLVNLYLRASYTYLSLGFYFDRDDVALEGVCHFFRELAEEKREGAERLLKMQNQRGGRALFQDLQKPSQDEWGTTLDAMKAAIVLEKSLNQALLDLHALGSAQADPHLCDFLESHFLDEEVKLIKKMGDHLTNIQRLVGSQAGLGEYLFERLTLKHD
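Concentration-response curves derived by four-parameter Hill fitting of normalized fluorescence, where compounds displaced 1-AMA from 10 uM horse apoferritin following a brief 10 min room-temperature incubation; propofol titration acted as positive control.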
HepG2 tox-1: qHTS for Inhibitors of TGF-b: Cytotox Counterscreen; HepG2 CAGA-GFP viability, ATP luminescence, 18 h; Potency, µM (titrated, usually from 46.1 µM), for inactives: at the top dose activity change, negative = cytotoxicity, most hits filed as cytotoxic; hit rate 0.76% among 410,000
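HepG2 CAGA-GFP cells (1000/well, DMEM with 1% FBS) received compound, then TGF-beta at 500 pg/mL final, and were incubated 18 hours at 37 degrees C. Viability was read by CellTiter-Glo luminescence. Media-only wells were set as complete cell-killing and DMSO as no toxicity.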
ATXN2 expr inh: Primary qHTS for Inhibitors of ATXN expression | hit rate 0.72% among 360,000 | Potency, µM (doses to about 57 µM), without a hit: at the top dose activity change, negative = inhibition, most hits filed as inhibitors | HEK-293 ATXN2-luciferase reporter, luminescence, 24 h; further: on the % scale 0 is the no-effect control and ±100 the full control effect; nearly all actives have a fitted effect of over 55% in size
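qHTS (up to 57 uM final) was run with 24 h compound exposure of reporter cells at 37 °C. Each well was multiplexed: SteadyGlo luminescence measured ATXN2-luciferase expression after a fluorogenic Gly-Phe-AFC viability readout (25 uM final).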
S2 tox: Viability Counterscreen for Primary qHTS for Inhibitors of ATXN expression; S2 cells (HEK-293 line with an ATXN2-luciferase reporter) viability, CellTiter-Fluor protease fluorescence, 24 h; Potency, µM (series often up to 56.7 µM), most hits filed as cytotoxic; hit rate 0.49% among 400,000; further: nearly all actives have a fitted effect of over 40% in size
TGFb inhibitor: qHTS for Inhibitors of TGF-b | HepG2 CAGA-GFP TGF-b/SMAD3 reporter, GFP fluorescence, 18 h; TGF-beta stimulated, 500 pg/mL final | Potency, µM (series often up to 46.1 µM), without a hit: at the highest dose activity, negative = inhibition, usual class: inhibitors | hit rate 1.2% among 410,000 | AID 588855, 2011; further: on the % scale 0 is the no-effect control and ±100 the full control effect; nearly all actives have a fitted effect of over 65% in size
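TGF-beta reporter screen: HEPG2 CAGA-GFP, 1% FBS, 500 pg/mL TGF-beta final, 18 h; per-cell GFP summed per well; curves fitted and categorized by class.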
TGFb CAGA inh: qHTS for Inhibitors of TGF-b: Confirmation of Cherry Picks. shares compounds with TGFb inhibitor. Potency, µM (doses to about 46.1 µM), inactives show at the top dose activity, negative = inhibition, hits mostly inhibitors. HepG2 CAGA-GFP TGF-b reporter, GFP fluorescence, 18 h; cells stimulated with TGF-beta, 500 pg/mL. hit rate 63% among 1,600; further: on the % scale 0 is the no-effect control and ±100 the full control effect; nearly all actives have a fitted effect of over 65% in size
HepG2 tox-2: qHTS for Inhibitors of TGF-b: Cytotox Counterscreen for Cherry Picks; shares compounds with TGFb inhibitor; HepG2 CAGA-GFP viability, ATP luminescence, 18 h; cells stimulated with TGF-beta, 500 pg/mL; Potency, µM (doses to about 46.1 µM), without a hit: top-dose activity, negative = cytotoxicity, hits mostly inhibitors; hit rate 27% among 1,600; further: on the % scale 0 is the no-effect control and ±100 the full control effect; nearly all actives have a fitted effect of over 70% in size
TGFb CCL64 inh: qHTS for Inhibitors of TGF-b: CCL64 Cells Orthogonal Assay for Cherry Picks. hit rate 41% among 1,600. shares compounds with TGFb inhibitor. Potency, µM (highest dose often 46.1 µM), inactives show at the top dose activity, negative = inhibition, hits mostly inhibitors. CCL64 CAGA-GFP reporter, TGF-b stimulated, GFP fluorescence, 18 h. AID 720536, 2013; further: nearly all actives have a fitted effect of over 65% in size
TGFb COP inh: qHTS for Inhibitors of TGF-b: Hit Validation in HepG2 Cells using COP promoter; HepG2 COP-GFP TGF-b reporter, GFP fluorescence, 18 h; cells stimulated by added recombinant TGF-beta; hit rate 3% among 1,600; shares compounds with TGFb inhibitor; Potency, µM (highest dose often 46.1 µM), for inactives: at the top dose activity, negative = inhibition, actives largely listed as inhibitors; further: nearly all actives have a fitted effect of over 70% in size
* marks the source's active call; other numbers are inactive results; [ ] = another dose, or the depositor's remark. The call rests on the fitted dose curve; in most records, active means well fitted curve in the direction sought with a large enough effect; inconclusive means small, poorly fitted or top-dose-only effect, or another doubt; inactive means no such curve, though single readings can be large; an effect the other way counts as inactive or inconclusive. Potency means the concentration at half of the fitted maximal effect.

`NC(Cc1ccc(C(F)(F)F)cc1)c1csc(Nc2ncccn2)n1` (stereo not given) gave HepG2 tox-1 -30.5%, ATXN2 expr inh -28.3%, S2 tox inconclusive and TGFb inhibitor 20.7%.
COC(=O)c1sc(NC(=O)c2cc(-c3ccccc3)nc3ccccc23)c(C#N)c1C was read as Apoferritin bind -21.6%, HepG2 tox-1 -46.0%, ATXN2 expr inh inconclusive, S2 tox inconclusive, TGFb inhibitor 5.01µM*, TGFb CAGA inh 4.61µM*, HepG2 tox-2 inconclusive, TGFb CCL64 inh 3.26µM* and TGFb COP inh 44.5%.
Screening O=C(Nc1nnc(-c2cccs2)o1)c1cc(-c2ccccc2)nc2ccccc12 returned Apoferritin bind 8.1%, HepG2 tox-1 -10.7%, ATXN2 expr inh inconclusive, S2 tox inconclusive, TGFb inhibitor 11.2µM*, TGFb CAGA inh 11.6µM*, HepG2 tox-2 inconclusive, TGFb CCL64 inh 14.6µM* and TGFb COP inh 26.6%.
Screening O=S(=O)(NCCOc1ccccc1Cl)c1ccc2oc3ccccc3c2c1 returned HepG2 tox-1 -28.6%, ATXN2 expr inh 2.1%, S2 tox inactive, TGFb inhibitor 15.8µM*, TGFb CAGA inh 18.4µM*, HepG2 tox-2 inconclusive, TGFb CCL64 inh inconclusive and TGFb COP inh 88.0%.
Screening COc1cc(-c2cnc3c(NC=O)cc(-c4cccc(NC(C)=O)c4)cn23)cc(OC)c1OC returned HepG2 tox-1 8.6%, ATXN2 expr inh -12.9%, S2 tox inactive and TGFb inhibitor inconclusive.
For O=C(Nc1cc(S(=O)(=O)N2CCCCC2)ccc1O)c1ccccc1NS(=O)(=O)c1ccc(F)cc1 the results were Apoferritin bind -1.7%, HepG2 tox-1 -31.8%, ATXN2 expr inh inconclusive, S2 tox inactive, TGFb inhibitor 17.8µM*, TGFb CAGA inh 16.4µM*, HepG2 tox-2 inconclusive, TGFb CCL64 inh inconclusive and TGFb COP inh 74.1%.
Screening NC(Cc1ccc(C(F)(F)F)cc1)c1csc(Nc2cnccn2)n1 (stereo not given) returned HepG2 tox-1 -67.9%, ATXN2 expr inh inconclusive, S2 tox inconclusive, TGFb inhibitor 7.08µM*, TGFb CAGA inh inconclusive, HepG2 tox-2 inconclusive, TGFb CCL64 inh inconclusive and TGFb COP inh 62.3%.
Nc1ccc(N)c([N+](=O)[O-])c1 was read as ATXN2 expr inh 11.7%[116 µM] and S2 tox inconclusive.
`COCC(=O)Nc1cc(C(=O)N2CCCC(C(N)=O)C2)cc2nc(-c3ccccc3)n(C)c12` (stereo not given) gave S2 tox inactive.
O=C(Nc1ccc(S(=O)(=O)N2CCOCC2)cc1)c1ccc([N+](=O)[O-])s1 was read as HepG2 tox-1 -20.6%, ATXN2 expr inh -25.7%, S2 tox inactive, TGFb inhibitor 4.47µM*, TGFb CAGA inh 1.64µM*, HepG2 tox-2 5.17µM*, TGFb CCL64 inh -16.9% and TGFb COP inh 29.1%.
For O=C(Nc1ccncc1)C1CCCN(S(=O)(=O)c2cccc3cccnc23)C1 (stereo not given) the results were Apoferritin bind -13.7%, HepG2 tox-1 -2.5%, ATXN2 expr inh inconclusive, S2 tox inconclusive and TGFb inhibitor -15.7%.
For O=C(NCCS(=O)(=O)N1CCN(c2ccc(F)cc2)CC1)C1CC(=O)N(c2ccc(F)cc2)C1 (stereo not given) the results were Apoferritin bind -3.9%, HepG2 tox-1 3.2% and TGFb inhibitor 0.7%.
O=C(Nc1cccc(Cl)c1)c1ccc(F)c(S(=O)(=O)NCc2cccs2)c1 was read as Apoferritin bind -4.1%, HepG2 tox-1 -31.1%, ATXN2 expr inh inconclusive, S2 tox inactive, TGFb inhibitor 10µM*, TGFb CAGA inh inconclusive, HepG2 tox-2 inconclusive, TGFb CCL64 inh inconclusive and TGFb COP inh 10.6%.
COc1ccc(-c2csc(NC(=O)c3ccccc3NS(=O)(=O)c3ccc(F)c(F)c3)n2)cc1 was read as Apoferritin bind -4.1%, HepG2 tox-1 -41.9%, ATXN2 expr inh 7.08µM*, S2 tox inconclusive, TGFb inhibitor 1.78µM*, TGFb CAGA inh 2.31µM*, HepG2 tox-2 1.46µM*, TGFb CCL64 inh 1.84µM* and TGFb COP inh -8.7%.
For CC1CC1C(=O)N(C)CC(=O)Nc1ccccc1Br (stereo not given) the results were HepG2 tox-1 1.4%, ATXN2 expr inh 4.9%, S2 tox inactive and TGFb inhibitor 12.3%.
COc1ccc(-n2c(CCNC(=O)c3ccccc3C(F)(F)F)nnc2SC)cc1 was read as S2 tox inactive.
Screening O=C(CN1C(=O)c2ccccc2C1=O)NCC1Cc2cccc(-c3ncccn3)c2O1 (stereo not given) returned S2 tox inactive.
